The full data set covers some 7,900 targets. This sample favours those with a hit. About 0.6% of all pairs of compound and target were hits.
Assays:
Test in all cases: log2 fold change, soluble protein after heating vs DMSO (PISA); higher = thermal stabilisation; K562 cells, 10 uM, 30 min; active = over 0.2 and 3.5 SD of the protein, either way, in both replicates (recomputed)
[1] = compound: C#Cc1cccc(Nc2ncnc3cc(OCCOC)c(OCCOC)cc23)c1 [erlotinib]
Outline: (§1)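 Quantification of soluble protein used TMTpro 16plex LC-MS/MS, with channel sums equalised. Samples were the supernatant after 21,000xg for 90 min of pooled aliquots from K562 cells (2×10^6 cells/mL) treated with 10 μM compound for 30 min, heated for 3 min over 48°C-58°C, and extracted in PBS with 0.5% NP-40 at 4°C. Values, from duplicates, describe thermal stability against control samples on a log2 fold-change scale.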

[2] = compound: C/C(=N\NC(=O)C1=CC(=CC=C1)S(=O)(=O)N2CCOCC2)/C3=C(C=CC(=C3)Cl)O
Outline: as §1

[3] = compound: C1=CC(=C(C=C1Cl)C2=NC3=NC=CN=C3C(=N2)NC4=CC=NC=C4)F
Outline: as §1

[4] = compound: C1=CC(=CC=C1C2=NC3=C(N2)C=C(C=C3)C(=O)N)OC4=CC=C(C=C4)Cl
Outline: as §1

[5] = compound: C1=CC2=C(C=CC(=C2)/C=C\3/C(=O)NC(=NCC4=CC=CS4)S3)N=C1
Outline: as §1

[6] = compound: C1=CC2=NC=CN=C2C=C1/C=C/3\C(=O)NC(=O)S3
Outline: as §1

[7] = compound: C1=CC=C(C=C1)C2=NC(=C(N2)C3=CC=NC=C3)C4=CC(=C(C=C4)Cl)O
Outline: as §1

[8] = compound: C1=CC=C2C(=C1)C3=NNC4=CC=CC(=C43)C2=O
Outline: as §1

[9] = compound: C1CCN(C1)C(=O)NC2=CC=CC(=C2)NC3=NC=C(C(=N3)NCCC4=CN=CN4)Br
Outline: as §1

[10] = compound: C1CN(CCC1(CC2=CC=C(C=C2)Cl)N)C3=NC=NC4=C3C=CN4
Outline: as §1

[11] = compound: C1COCCN1CCN2C3=CC=CC=C3N=C2NC(=O)C4=CC(=CC=C4)[N+](=O)[O-] [IRAK-1-4 Inhibitor I]
Outline: as §1

[12] = compound: C=CC(=O)N1CCC[C@@H](n2nc(-c3ccc(Oc4ccccc4)cc3)c3c(N)ncnc32)C1 [ibrutinib]
Outline: as §1

[13] = compound: CC(=O)c1cnc2ccc(-c3cc(Cl)c(O)c(Cl)c3)nc2c1N[C@H]1CC[C@H](CN(C)C)CC1
Outline: as §1

[14] = compound: CC(C)(C)Cn1c(N)nc2ccc(-c3[nH]c(C(C)(C)C)nc3-c3ccc(F)cc3)nc21 [ralimetinib]
Outline: as §1

[15] = compound: CC(C)(O)CC(=O)NCCn1ccc2ncnc(Nc3ccc(Oc4cccc(C(F)(F)F)c4)c(Cl)c3)c21
Outline: as §1

[16] = compound: CC(C)C1=C2N=C(C=C(N2N=C1)NCC3=CC=CC=C3)NCCCCCCN
Outline: as §1

[17] = compound: CC(C)C[C@@H](C=O)NC(=O)[C@H](CC(C)C)NC(=O)[C@H](CC(C)C)NC(=O)OCc1ccccc1
Outline: as §1

[18] = compound: CC(C)N(C[C@H]1O[C@@H](n2cnc3c(N)ncnc32)[C@H](O)[C@@H]1O)[C@H]1C[C@@H](CCc2nc3cc(C(C)(C)C)ccc3[nH]2)C1 [pinometostat]
Outline: as §1

[19] = compound: CC1=C(C(CC(=O)N1)C2=CC=C(C=C2)C(F)(F)F)C(=O)NC3=C(C=C4C(=C3)C=NN4)F
Outline: as §1

[20] = compound: CC1=C(C2=C(C=C1)C(=O)C3=CC=CC=C3N2CCCN)C
Outline: as §1

Measured: log2 fold change

FAM114A2 (UniProt Q9NRY5)
Sequence of UniProt Q9NRY5 (Q9NRY5 whole entry, looked up): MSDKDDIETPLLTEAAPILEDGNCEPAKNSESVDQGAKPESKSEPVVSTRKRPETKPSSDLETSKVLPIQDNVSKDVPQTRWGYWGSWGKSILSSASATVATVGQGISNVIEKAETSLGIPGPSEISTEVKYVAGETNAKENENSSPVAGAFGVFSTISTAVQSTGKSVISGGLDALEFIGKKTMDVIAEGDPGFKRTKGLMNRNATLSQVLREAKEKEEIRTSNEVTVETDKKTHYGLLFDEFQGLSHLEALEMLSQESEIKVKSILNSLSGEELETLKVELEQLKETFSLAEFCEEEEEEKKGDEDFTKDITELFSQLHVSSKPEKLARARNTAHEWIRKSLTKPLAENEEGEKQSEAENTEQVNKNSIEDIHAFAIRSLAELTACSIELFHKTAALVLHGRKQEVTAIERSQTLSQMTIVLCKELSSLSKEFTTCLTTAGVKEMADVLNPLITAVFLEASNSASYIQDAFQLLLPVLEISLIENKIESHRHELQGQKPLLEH
inactive: [1] -0.001 | [2] 0.051 | [3] 0.055 | [4] -0.002 | [5] 0.008 | [6] 0.067 | [7] -0.018 | [8] -0.04 | [9] -0.002 | [10] -0.021 | [11] 0.038 | [12] -0.03 | [13] 0.013 | [14] -0.017 | [15] -0.135 | [16] -0.201 | [17] 0.004 | [18] 0.005 | [19] -0.01 | [20] -0.059

FAM118B (UniProt Q9BPY3)
Sequence of UniProt Q9BPY3 (Q9BPY3 whole entry, looked up): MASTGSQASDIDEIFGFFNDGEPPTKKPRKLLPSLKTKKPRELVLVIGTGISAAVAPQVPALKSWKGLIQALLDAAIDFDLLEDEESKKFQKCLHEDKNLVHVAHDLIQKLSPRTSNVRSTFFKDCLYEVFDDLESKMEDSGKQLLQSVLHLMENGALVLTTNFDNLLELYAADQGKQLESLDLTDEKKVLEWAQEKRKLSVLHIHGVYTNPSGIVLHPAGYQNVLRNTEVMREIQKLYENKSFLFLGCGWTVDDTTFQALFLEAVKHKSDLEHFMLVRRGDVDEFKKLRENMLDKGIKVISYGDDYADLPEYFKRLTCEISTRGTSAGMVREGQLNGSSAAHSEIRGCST
inactive: [1] 0.164 | [2] 0.098 | [3] 0.195 | [4] -0.084 | [5] 0.123 | [6] 0 | [7] 0.044 | [8] -0.021 | [9] -0.045 | [10] -0.023 | [11] 0.039 | [12] 0.073 | [13] -0.118 | [14] 0.051 | [15] -0.199 | [16] -0.145 | [17] 0.065 | [18] -0.024 | [19] 0.014 | [20] 0.042

ERLIN2 (UniProt O94905)
Sequence of UniProt O94905 (O94905 whole entry, looked up): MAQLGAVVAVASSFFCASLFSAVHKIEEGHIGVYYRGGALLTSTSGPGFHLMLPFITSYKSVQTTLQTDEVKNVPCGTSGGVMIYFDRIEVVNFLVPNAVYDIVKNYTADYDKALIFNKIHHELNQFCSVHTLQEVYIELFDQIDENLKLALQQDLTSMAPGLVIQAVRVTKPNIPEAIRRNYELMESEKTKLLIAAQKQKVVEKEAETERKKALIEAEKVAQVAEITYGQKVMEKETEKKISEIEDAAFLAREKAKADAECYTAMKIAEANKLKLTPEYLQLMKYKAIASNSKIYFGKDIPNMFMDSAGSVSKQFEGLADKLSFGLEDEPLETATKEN
inactive: [1] -0.073 | [2] -0.075 | [3] -0.054 | [4] -0.014 | [5] -0.012 | [6] 0.027 | [7] 0.021 | [8] -0.054 | [9] -0.002 | [10] -0.097 | [11] -0.089 | [12] 0.001 | [13] 0.058 | [14] 0.004 | [15] 0 | [17] 0.035 | [18] 0.093 | [19] 0.021 | [20] 0.013
active: [16] -0.296

FAM50A (UniProt Q14320)
Sequence of UniProt Q14320 (Q14320 whole entry, looked up): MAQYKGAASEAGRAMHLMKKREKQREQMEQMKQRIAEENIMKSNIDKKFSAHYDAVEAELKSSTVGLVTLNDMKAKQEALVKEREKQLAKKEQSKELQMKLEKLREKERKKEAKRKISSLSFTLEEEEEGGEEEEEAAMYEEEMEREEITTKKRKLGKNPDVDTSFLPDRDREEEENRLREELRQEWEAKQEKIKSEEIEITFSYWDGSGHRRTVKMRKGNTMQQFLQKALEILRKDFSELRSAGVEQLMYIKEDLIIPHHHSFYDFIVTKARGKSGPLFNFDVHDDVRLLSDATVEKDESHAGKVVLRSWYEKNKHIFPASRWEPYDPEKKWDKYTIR
inactive: [1] 0.015 | [2] 0.051 | [3] 0.054 | [4] -0.017 | [5] -0.009 | [6] 0.062 | [7] -0.019 | [8] -0.001 | [9] -0.026 | [10] -0.065 | [11] -0.014 | [12] -0.011 | [13] -0.01 | [14] -0.029 | [15] -0.027 | [16] 0 | [17] 0.043 | [18] -0.016 | [19] -0.026 | [20] 0.053

F5 (UniProt P12259)
Sequence of UniProt P12259 (P12259 whole entry, looked up): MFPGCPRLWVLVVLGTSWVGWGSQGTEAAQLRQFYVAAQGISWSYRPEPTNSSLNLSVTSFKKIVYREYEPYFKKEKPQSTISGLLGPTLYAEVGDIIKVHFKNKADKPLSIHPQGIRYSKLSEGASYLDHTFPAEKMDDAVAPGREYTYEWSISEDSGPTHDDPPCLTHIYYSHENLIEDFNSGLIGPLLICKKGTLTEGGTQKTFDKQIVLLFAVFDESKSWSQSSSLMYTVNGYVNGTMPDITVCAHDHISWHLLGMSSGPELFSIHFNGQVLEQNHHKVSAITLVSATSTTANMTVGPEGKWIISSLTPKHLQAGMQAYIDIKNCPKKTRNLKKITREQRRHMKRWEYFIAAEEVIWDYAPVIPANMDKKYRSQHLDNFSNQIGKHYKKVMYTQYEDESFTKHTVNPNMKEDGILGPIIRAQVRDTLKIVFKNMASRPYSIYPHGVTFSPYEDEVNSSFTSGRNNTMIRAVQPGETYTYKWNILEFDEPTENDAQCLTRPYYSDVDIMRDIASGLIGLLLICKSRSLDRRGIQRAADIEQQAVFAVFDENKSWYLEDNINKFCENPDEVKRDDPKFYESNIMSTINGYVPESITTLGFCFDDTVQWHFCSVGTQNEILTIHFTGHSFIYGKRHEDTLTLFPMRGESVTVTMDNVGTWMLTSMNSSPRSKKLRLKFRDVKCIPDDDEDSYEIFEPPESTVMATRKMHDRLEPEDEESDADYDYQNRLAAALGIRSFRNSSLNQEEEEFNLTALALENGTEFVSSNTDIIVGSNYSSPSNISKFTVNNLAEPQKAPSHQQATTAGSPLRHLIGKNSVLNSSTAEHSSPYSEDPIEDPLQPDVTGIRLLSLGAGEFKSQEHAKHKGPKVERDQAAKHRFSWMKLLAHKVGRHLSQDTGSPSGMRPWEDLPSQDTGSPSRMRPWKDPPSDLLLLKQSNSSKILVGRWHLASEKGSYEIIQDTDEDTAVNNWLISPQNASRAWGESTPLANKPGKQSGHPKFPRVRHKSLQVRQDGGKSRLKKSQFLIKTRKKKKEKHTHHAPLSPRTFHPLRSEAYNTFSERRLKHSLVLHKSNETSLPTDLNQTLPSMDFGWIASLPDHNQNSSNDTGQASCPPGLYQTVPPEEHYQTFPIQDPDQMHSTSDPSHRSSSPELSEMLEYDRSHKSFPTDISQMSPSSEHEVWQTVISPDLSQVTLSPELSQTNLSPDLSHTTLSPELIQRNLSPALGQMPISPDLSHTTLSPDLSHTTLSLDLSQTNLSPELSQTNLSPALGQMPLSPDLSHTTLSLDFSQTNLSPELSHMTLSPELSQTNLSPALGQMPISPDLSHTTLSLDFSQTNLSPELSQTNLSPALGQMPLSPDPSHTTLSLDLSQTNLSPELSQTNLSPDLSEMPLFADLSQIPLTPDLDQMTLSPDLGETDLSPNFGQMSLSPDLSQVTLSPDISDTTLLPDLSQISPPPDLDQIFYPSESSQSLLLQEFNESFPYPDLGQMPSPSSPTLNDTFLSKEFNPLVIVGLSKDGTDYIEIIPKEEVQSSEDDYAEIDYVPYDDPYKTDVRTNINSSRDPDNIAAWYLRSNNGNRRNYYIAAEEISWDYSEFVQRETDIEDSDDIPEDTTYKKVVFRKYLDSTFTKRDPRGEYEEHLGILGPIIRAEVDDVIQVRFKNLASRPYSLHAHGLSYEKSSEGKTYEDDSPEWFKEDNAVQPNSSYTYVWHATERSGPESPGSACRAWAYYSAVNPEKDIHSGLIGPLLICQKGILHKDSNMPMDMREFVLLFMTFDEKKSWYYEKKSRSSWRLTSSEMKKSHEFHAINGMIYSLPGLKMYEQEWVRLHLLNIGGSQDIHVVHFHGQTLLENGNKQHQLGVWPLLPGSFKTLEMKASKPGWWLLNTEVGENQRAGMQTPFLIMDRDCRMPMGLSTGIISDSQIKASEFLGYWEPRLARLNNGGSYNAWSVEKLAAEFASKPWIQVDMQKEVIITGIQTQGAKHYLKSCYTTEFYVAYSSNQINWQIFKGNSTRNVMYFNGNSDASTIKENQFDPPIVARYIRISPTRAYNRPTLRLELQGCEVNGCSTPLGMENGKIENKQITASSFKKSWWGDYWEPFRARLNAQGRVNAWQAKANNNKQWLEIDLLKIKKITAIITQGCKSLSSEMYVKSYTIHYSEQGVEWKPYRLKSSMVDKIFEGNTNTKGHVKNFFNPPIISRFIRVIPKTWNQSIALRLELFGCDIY
inactive: [1] -0.122 | [2] 0 | [3] -0.002 | [4] 0.061 | [5] -0.096 | [6] -0.054 | [7] -0.018 | [8] -0.064 | [9] 0 | [10] 0.052 | [11] 0.006 | [12] 0.064 | [13] 0.003 | [14] -0.042 | [15] 0.168 | [16] -0.088 | [17] 0.001 | [18] -0.016 | [19] -0.017 | [20] -0.129

DCAF10 (UniProt Q5QP82)
Sequence of UniProt Q5QP82 (Q5QP82 whole entry, looked up): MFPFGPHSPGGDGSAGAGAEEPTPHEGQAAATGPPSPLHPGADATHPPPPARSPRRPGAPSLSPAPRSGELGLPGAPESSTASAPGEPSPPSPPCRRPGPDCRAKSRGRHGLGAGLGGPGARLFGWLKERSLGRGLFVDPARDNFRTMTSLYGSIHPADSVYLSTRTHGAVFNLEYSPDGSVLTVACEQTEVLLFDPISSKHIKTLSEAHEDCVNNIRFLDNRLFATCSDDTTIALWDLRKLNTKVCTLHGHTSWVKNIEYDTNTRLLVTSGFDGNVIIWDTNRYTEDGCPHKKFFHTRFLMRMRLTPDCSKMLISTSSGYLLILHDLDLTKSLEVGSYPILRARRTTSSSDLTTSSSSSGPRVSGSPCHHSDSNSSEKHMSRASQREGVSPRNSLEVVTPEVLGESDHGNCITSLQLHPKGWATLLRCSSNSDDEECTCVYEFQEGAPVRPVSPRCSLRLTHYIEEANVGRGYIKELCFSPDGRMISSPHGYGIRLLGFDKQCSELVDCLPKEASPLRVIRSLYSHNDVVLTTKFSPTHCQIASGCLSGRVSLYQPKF
inactive: [1] 0.01 | [2] 0.014 | [3] 0.021 | [4] 0.029 | [5] -0.038 | [6] 0.064 | [7] -0.077 | [8] -0.013 | [9] 0.029 | [10] 0.006 | [11] 0 | [12] 0 | [13] -0.006 | [14] -0.082 | [15] -0.041 | [16] 0.02 | [17] 0.026 | [18] -0.016 | [19] 0.061 | [20] 0.01

FAM83D (UniProt Q9H4H8)
inactive: [1] 0.035 | [2] 0.027 | [3] -0.124 | [4] -0.015 | [5] -0.016 | [6] 0.02 | [7] 0.086 | [8] 0.059 | [9] -0.071 | [10] -0.062 | [11] 0 | [12] -0.094 | [13] 0.022 | [14] 0.145 | [15] -0.035 | [16] -0.232 | [17] -0.062 | [18] 0.041 | [19] -0.049 | [20] 0.1

DTWD2 (UniProt Q8NBA8)
Sequence of UniProt Q8NBA8 (Q8NBA8 whole entry, looked up): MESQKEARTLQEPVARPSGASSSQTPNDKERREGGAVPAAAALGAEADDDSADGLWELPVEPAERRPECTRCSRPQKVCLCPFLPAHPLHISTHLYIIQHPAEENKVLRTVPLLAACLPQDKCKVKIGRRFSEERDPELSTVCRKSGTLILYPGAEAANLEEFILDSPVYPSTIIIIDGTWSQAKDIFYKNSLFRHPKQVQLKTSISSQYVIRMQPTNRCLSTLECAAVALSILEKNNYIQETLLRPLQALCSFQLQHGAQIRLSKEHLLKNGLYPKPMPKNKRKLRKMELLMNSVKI
inactive: [1] 0.017 | [2] 0.018 | [3] 0.014 | [4] -0.095 | [5] -0.124 | [6] 0.072 | [7] 0.065 | [8] 0.033 | [9] 0.066 | [10] -0.02 | [11] 0.094 | [12] 0.001 | [13] 0.009 | [14] 0.092 | [15] -0.07 | [16] -0.179 | [17] 0.003 | [18] 0.082 | [19] 0.031 | [20] -0.004

— the supplement of paper PMC10849652
